Sampled rows, rich in hits. Any-hit rate of the full collection: about 4.1%.
ssDAF12 agonist = S. stercoralis DAF-12 nuclear receptor activators, primary screen, cell-based, luminescence, HEK293, GRIP1 co-expression, lit1-tk-luc | Nuclear hormone receptor DAF-12 (Strongyloides stercoralis) | HEK293 ssDAF-12/GRIP1 lit1-tk-luc reporter; % of 3 µM dafachronic acid response | activation, % at 6.8 µM | actives 1% (n = 370,000) | AID 652126, 2013;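 active = activation above the mean over all tested compounds plus 3 SD, cut at about 0.9% in these data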
hcDAF-12 act = H. contortus DAF-12 nuclear receptor activators, primary screen, cell-based, luminescence, HEK293, lit1-tk-luc reporter; AID 652067, 2013; activation, % at 6.8 µM; HEK293 hcDAF-12 lit1-tk-luc reporter; 0% DMSO, 100% Δ7-dafachronic acid; actives 1.4% (n = 370,000);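 active = activation above the mean of all tested compounds plus 3 SD, cut at about 5.5% in these data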
hgDAF-12 ag = H. glycines DAF-12 receptor agonists, primary screen, cell-based, luminescence, HEK293, GAL4 fusion, UAS-luciferase; HEK293 GAL4-hgDAF12 UAS-luciferase reporter, agonist luminescence; normalized to butyrate control; activation, % at 6.8 µM; actives 1.8% (n = 370,000);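 active = activation above a cutoff set at the mean of all screened compounds plus 3 SD, cut at about 10% in these data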
DAX1 inh-1 = DAX1 (NR0B1) inhibitors on StAR promoter, primary screen, cell-based, luminescence, SF-1 (NR5A1), full-length DAX-1; HEK293T StAR-luciferase reporter, SF-1/DAX-1 repression relief; inhibition, % at 6.8 µM; actives 1.1% (n = 370,000); AID 652010, 2013;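 active = inhibition above the mean over all tested compounds plus 3 SD, cut at about 3.6% in these data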;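 also: higher inhibition means more luminescence from relief of DAX-1 repression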
DAX1 inh-2 = DAX1 (NR0B1) inhibitors, primary screen, cell-based, HEK293, Gal4-DAX1, luciferase luminescence; Nuclear receptor subfamily 0 group B member 1 (Homo sapiens), P51843; HEK293 Gal4-DAX1 luciferase reporter; inhibition, % at 6.75 µM; actives 0.99% (n = 340,000); AID 504766, 2011;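 active = inhibition above the mean over all tested compounds plus 3 SD, cut at about 4.2% in these data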;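 also: inhibition shows as a rise in luminescence from relieved DAX1 repression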
Target sequence (P51843 207-470 limits assumed): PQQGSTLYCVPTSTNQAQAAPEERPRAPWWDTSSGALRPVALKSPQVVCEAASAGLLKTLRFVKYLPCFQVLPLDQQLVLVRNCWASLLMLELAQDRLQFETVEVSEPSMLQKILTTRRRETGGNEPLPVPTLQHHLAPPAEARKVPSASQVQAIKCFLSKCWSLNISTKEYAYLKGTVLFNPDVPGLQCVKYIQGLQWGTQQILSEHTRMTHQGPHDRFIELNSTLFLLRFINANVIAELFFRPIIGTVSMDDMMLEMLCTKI
Numbers stand for hits; - = inactive; . = no result shown.

SMILES	ssDAF12 agonist	hcDAF-12 act	hgDAF-12 ag	DAX1 inh-1	DAX1 inh-2
Cc1nc2ccc(C(=O)N3CCN(C(=O)C(Cl)Cl)CC3)cc2n1C1CCCC1	-	-	-	-	.
CC1CC(C)CN(C(=O)C2CCN(c3cncnc3)CC2)C1 (stereo unspecified)	-	-	-	-	.
CCc1sc(C(=O)Nc2ccc3c(c2)OCCO3)cc1Br	-	-	11	7.1	-
COC(=O)CNC(=O)c1ccccc1	-	-	-	-	-
CCOC(=O)c1cn2nc(Oc3ccc(NC(C)=O)cc3)ccc2n1	-	-	-	-	4.9
O=C(O)[C@H]1CCCN1C(=O)c1ccccc1N1C(=O)[C@@H]2Cc3c([nH]c4ccccc34)C(c3cccc(Cl)c3)N2C1=O (stereo partly specified)	-	-	-	-	-
Cc1ccc(OCC(=O)O/N=C(\N)c2cccc([N+](=O)[O-])c2)cc1C	-	6.0	-	-	-
CC(C)C[C@@]12C(=O)N(c3cccc(F)c3)C(=O)N1[C@H](c1ccc(F)cc1)[C@@H]1C(=O)N(C3CCCCC3)C(=O)[C@@H]12	-	-	-	-	-
FC(F)(F)c1ccccc1Cc1c(C2CCCCC2)nc2c3ccccc3ccn12	1.7	-	-	-	.
Nc1n[nH]c(N)c1N=Nc1ccc2c(c1)OCO2	-	-	-	-	4.8
CN(C)C=Nc1ccc(Cl)c(Cl)c1	-	-	-	-	-
COc1ccc(S(=O)(=O)NC(=O)C2(C)CCN2C(=O)CCC2CCCC2)cc1OC (stereo unspecified)	-	-	-	-	.
COCCCNC(=O)C[C@H]1C[C@@]2(C(=O)OC)C(=C[C@H](C3CCCC3)O[C@@H]2C)N(CCC2=CCCCC2)C1=O	-	-	-	-	.
O=C(CC1CCCCC1)NCCCN1CCOCC1	-	6.1	-	-	-
Cc1ccc(SCc2cc(=O)[nH]c(Nc3nc(C)c4ccccc4n3)n2)cc1	-	6.1	-	-	-
CC1(C)CC(=O)C2=C(C1)NC1=C(C(=O)c3ccccc31)C2c1ccc(Cl)cc1 (stereo unspecified)	-	6.4	-	-	-
COc1ccc(N=C2NN=C(c3c(C)[nH]c4ccccc34)CS2)cc1	-	-	-	-	-
C#CCOCCOCCOCCNc1nc(N2CCN(C(=O)[C@H](CCCCN)n3cc([C@@H](N)CC(N)=O)nn3)CC2)nc(N2CCN(C(=O)[C@H](CCCCN)n3cc([C@@H](N)CC(N)=O)nn3)CC2)n1	-	-	-	-	4.5
COC(=O)c1c(NC(=S)NNC(=O)c2ccc(Cl)s2)sc(C(=O)N(C)C)c1C	-	-	-	-	-
COc1ccccc1NC(=O)CN1CC(=O)Nc2ccccc21	-	-	-	-	-
CN1C/C(=C/c2ccccc2)N2C(=O)C[C@@H](c3ccccc3)N=C12	-	-	-	-	.
Cc1nc2ccc(NC(=S)NC3CCCCC3)cc2nc1C	-	-	-	-	6.6
O=C1C2CCCN2C(c2ccc(F)cc2)N1c1cccc(Cl)c1 (stereo unspecified)	-	6.4	-	-	-
O=C(Nc1ccc(F)cc1)C(c1cc2ccccc2o1)N1CCN(c2cccc(C(F)(F)F)n2)CC1 (stereo unspecified)	2.3	-	-	-	.
S=C(Nc1ccc2c(c1)OCO2)NC1CCN(Cc2ccccc2)CC1	-	-	-	-	4.7
SMILES	ssDAF12 agonist	hcDAF-12 act	hgDAF-12 ag	DAX1 inh-1	DAX1 inh-2
Cc1ccc(NC(=O)CNC(=O)COc2ccccc2)nc1	-	-	-	-	-
COc1ccc(C)c(NC(=O)[C@@H]2CCCN2S(=O)(=O)c2cccc3cccnc23)c1	-	-	-	.	.
COc1ccc(-c2nnc(SCC(=O)Nc3ccc(S(=O)(=O)Nc4cc(C)nc(C)n4)cc3)n2-c2ccc(OC)cc2)cc1	-	-	-	-	.
O=C1CCCCCN1Cc1nnc(SCc2nc3ccccc3s2)n1-c1ccccn1	1.9	5.7	-	-	-
CCOC(=O)c1sc2nc(NC(=O)C3CC3)sc2c1C	-	-	-	-	-
CCCCNC(=O)O[C@H]1CC[C@@]23CCCN2C(=O)CCC[C@H]3C1	-	-	-	.	.
COc1cccc(-c2nnn(CC(C)=O)n2)c1	-	-	11.1	-	-
COc1ccccc1NC(=O)c1ccc2[nH]c(C)c(C)c2c1	-	-	10.5	-	-
O/N=C/c1ccccc1OCc1ccccc1F	-	-	-	-	-
COc1ccc(OC)c(Cc2nnc(CCC(=O)N3CCN(C4CCCC4)CC3)o2)c1	-	-	-	3.7	-
